Source: paper PMC4336329 (PLoS ONE, 2015)
Among all 310,000 compounds or so, about 14,000 (4.5%) showed an effect of 50% or more. Effects have a minus sign here. The entries come from a sample that favours strong results as a whole.

Target: human ether-à-go-go-related gene (hERG) potassium channel (human, UniProt Q12809)
Test: primary screen, population patch clamp on CHO cells stably expressing hERG; higher = less effect of the substance
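Further: peak tail current of the secondary pulse compared with the same well before compound.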

Sequence of human ether-à-go-go-related gene (hERG) potassium channel (Q12809 whole entry, looked up): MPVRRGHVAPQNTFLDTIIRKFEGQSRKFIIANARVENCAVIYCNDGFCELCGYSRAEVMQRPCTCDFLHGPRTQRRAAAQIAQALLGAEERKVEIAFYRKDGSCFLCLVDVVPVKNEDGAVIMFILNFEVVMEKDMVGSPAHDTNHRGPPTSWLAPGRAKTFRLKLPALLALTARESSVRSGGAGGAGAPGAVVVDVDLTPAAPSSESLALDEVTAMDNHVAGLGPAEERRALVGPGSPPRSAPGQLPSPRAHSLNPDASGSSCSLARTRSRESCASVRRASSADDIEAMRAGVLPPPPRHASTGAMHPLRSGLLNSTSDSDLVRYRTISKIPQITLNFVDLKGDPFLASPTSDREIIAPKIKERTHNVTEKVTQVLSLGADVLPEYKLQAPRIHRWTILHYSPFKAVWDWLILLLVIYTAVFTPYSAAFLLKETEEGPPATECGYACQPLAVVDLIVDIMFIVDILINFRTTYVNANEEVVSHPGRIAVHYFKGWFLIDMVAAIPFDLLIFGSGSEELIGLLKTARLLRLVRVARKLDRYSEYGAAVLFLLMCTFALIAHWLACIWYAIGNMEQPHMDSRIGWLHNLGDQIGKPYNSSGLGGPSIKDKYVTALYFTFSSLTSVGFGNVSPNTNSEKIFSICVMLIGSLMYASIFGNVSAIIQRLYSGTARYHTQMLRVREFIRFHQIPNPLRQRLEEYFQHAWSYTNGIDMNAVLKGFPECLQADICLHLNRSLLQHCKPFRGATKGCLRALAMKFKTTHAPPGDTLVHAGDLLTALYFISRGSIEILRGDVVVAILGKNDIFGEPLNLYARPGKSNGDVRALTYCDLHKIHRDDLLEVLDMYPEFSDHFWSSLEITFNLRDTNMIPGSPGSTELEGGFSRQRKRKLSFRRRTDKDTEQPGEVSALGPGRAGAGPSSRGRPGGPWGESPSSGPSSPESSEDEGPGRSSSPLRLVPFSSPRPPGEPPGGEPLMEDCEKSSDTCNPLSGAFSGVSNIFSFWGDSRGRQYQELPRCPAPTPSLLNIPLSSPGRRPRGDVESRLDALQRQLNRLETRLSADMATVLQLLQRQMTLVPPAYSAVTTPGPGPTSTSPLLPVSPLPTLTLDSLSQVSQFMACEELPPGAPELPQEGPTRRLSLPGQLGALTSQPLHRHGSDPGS

Structure (SMILES) | hERG current change (%, negative = inhibition) at 10uM
CN(CC(=O)Nc1ccc(N2CCOCC2)cc1)CC(=O)Nc1ccc(N2CCOCC2)cc1 | 6.39%
O=C(NC1CCCC1)C(c1ccncc1)N(Cc1ccccc1)C(=O)c1ccc(-c2ccccc2)[nH]1 (centres unmarked) | -4.27%
CCN(CC)C1CCN(C(=O)c2cc(COc3ccccc3SC)on2)C1 (centres unmarked) | -68.4%
O=C(COc1ccc(Cl)cc1)NCC(=O)N1CCC2(CC1)NCCc1[nH]cnc12 | 7.16%
CC(C)c1ccc(OCCCCN2CCCCC2)cc1.O=C(O)C(=O)O | -58.8%
CS(=O)(=O)N1CCN(C2CCN(Cc3ccccc3)CC2)CC1 | -1.48%
CC(=O)OCC[C@H](NS(=O)(=O)OCC(Cl)(Cl)Cl)c1ccccc1 | 1.61%
O=C(N/N=C/c1cccc([N+](=O)[O-])c1)c1ccc2c(c1)OCCO2 | 7.63%
Cc1ccc(Cn2ncc3c(N4CCN(c5ccc(C)cc5)CC4)ncnc32)cc1 | 8.18%
O=C(NC1CC1)C1=C[C@@H](c2coc3ccccc3c2=O)C[C@@H](OCCCCO)O1 | -23.8%
CN(Cc1cn[nH]c1-c1cc2ccccc2o1)CC1CCOCC1 | -66.4%
COc1cccc(OCC(O)CN2CCN(c3ccccc3)CC2)c1 (centres unmarked) | -45.2%
CCOC(=O)Cc1csc(NS(=O)(=O)c2ccc([N+](=O)[O-])cc2)n1 | 7.89%
O=C(c1ccc(Cl)c(S(=O)(=O)N2CCCC2)c1)N1CCN(c2ccccc2F)CC1 | -20.6%
COc1cc(C2CC(=O)N3CN(Cc4ccco4)CSC3=C2C#N)ccc1OCc1ccccc1 (centres unmarked) | 15.1%
Cl.Clc1ccc(COc2cccc(CNCc3ccncc3)c2)cc1 | -59.8%
COC(=O)c1sccc1NC(=S)NCc1ccc(Cl)cc1 | 9.11%
COc1ccc(NC(=O)CN2CCN(c3ccccc3Cl)CC2)cc1 | -61.4%
CC1CCC2CCCCC2N1C(=O)c1cc([N+](=O)[O-])cc([N+](=O)[O-])c1 (centres unmarked) | 2.18%
CN(C)c1ccc(-c2nnc(SCC3CCCO3)n2C)cc1 (centres unmarked) | 5.24%
COC(=O)NCC(c1cccnc1)N1CCN(c2ccccc2)CC1 (centres unmarked) | -13.3%
CN(C)S(=O)(=O)c1cccc(NC(=O)c2sccc2-c2ccccc2)c1 | -26.1%
COC(=O)c1ccc(OC)c(CSc2nnc(COc3ccccc3)o2)c1 | -17.7%
CNC(=S)N1C2CCCC1CC(NC(=O)c1ccc(F)cc1)C2 (centres unmarked) | 6.93%
COc1cc(/C=C(/C#N)C(=O)Nc2ccccc2)c(Br)cc1OCc1ccc(C(=O)O)cc1 | 9.98%
C/C(N)=C(/C#N)C(=O)COC(=O)C1CCN(C(=O)c2ccc(Cl)cc2)CC1 | -14.3%
CN(C)/C=C\C(=C/C(=O)C(F)(F)F)Nc1ccccc1Oc1ccccc1 | -24.4%

Structure (SMILES) | hERG current change (%, negative = inhibition) at 10uM
CCOC(=O)Cn1nc(C)cc1NC(=O)c1cccnc1 | 10%
O=C(Nc1ccc(N2CCN(C(=O)c3cccs3)CC2)cc1)c1ccco1 | 17.7%
CCN(CC)C(=O)C1CCCN(c2ccc([N+](=O)[O-])cc2/C=N/NC(=O)c2cccc([N+](=O)[O-])c2)C1 (centres unmarked) | -55.3%
COc1ccc(CCNC(=O)CCc2nc3sc4c(c3c(=O)[nH]2)CCCC4)cc1 | 9.78%
Cl.c1coc(CNc2nc(N3CCCCC3)nc3ccccc23)c1 | -77.5%
COc1ccc(CC(=O)Oc2ccc(C)cc2Br)cc1OC | 3.25%
COc1ccc(NC(=O)C(C)Sc2ccccc2)cc1 (centres unmarked) | 1.14%
Cc1ccccc1C1c2[nH]c3ccccc3c2CCN1Cc1cccn1-c1ncccn1 (centres unmarked) | -46.3%
O=C(OCC(=O)N1CCCC1=O)c1nc(Cl)c(Cl)c(Cl)c1Cl | -60.4%
CCOC(=O)C1CCCN(Cc2ccc(OCc3ccccc3)cc2)C1.O=C(O)C(=O)O (centres unmarked) | -40.6%
CCOC(=O)C1CCN(C(=O)C2CCN(C(=O)c3ccc([N+](=O)[O-])cc3)CC2)CC1 | -69.3%
CCC(=O)Oc1ccc2c(c1)OC1(OC(C)=O)OC(C)CC1=C2C (centres unmarked) | -5.19%
CSCCC(NC(=O)COc1ccccc1)C(=O)N1CCN(C(C)=O)CC1 (centres unmarked) | -5.67%
CN(CCOc1ccccc1)C(=O)c1ccc(Cl)c(S(=O)(=O)N2CCCCC2)c1 | -67.4%
Br.c1ccc(-c2ccccc2OCc2nnc3n2CCC3)cc1 | 16.3%
O=C(NC(Cc1ccccc1)C(=O)O)/C(=C/c1cccc([N+](=O)[O-])c1)NC(=O)c1ccco1 (centres unmarked) | -11.4%
CCOc1ccc(N(CC(=O)NCc2ccccc2)S(=O)(=O)c2ccc(C)cc2)cc1 | 4.04%
Cc1ccc(CN2CCN(Cc3ccc4cc(F)ccc4n3)CC2CCO)o1 (centres unmarked) | -30.6%
NC(=O)CC(NC(=O)c1cccc(Br)c1)c1ccc(N2CCN(c3ccc(F)cc3)CC2)c([N+](=O)[O-])c1 (centres unmarked) | -2.08%
COc1cc(C(C)=O)ccc1OCC(O)Cn1nc(C)c(Br)c1C (centres unmarked) | -7%
COc1cccc(Nc2nc(-c3cccs3)nc3ccccc23)c1 | 9.19%
COC(=O)[C@@]12CCCN1[C@H](c1ccc(-c3ccc(OC)cc3)c(OC)c1)[C@@H]1C(=O)N(C)C(=O)[C@@H]12.O=C(O)C(F)(F)F | -9.37%
CCC(=O)OCc1cc2cccc(C)c2[nH]c1=O | -1.03%
c1ccc(-c2csc3ncnc(NCCCN4CCOCC4)c23)cc1 | -13.2%
Brc1ccc(OCc2cn3ccccc3n2)cc1 | -7.75%
O=C(O)C(=O)O.c1ccc(OCCCN2CCCC2)cc1 | -7.18%
